The results in this text go back to PubChem BioAssay (EPA / NIEHS).

Inconclusive results are not listed. Calls of active or inactive are those of the source. The calls were made as follows: active = hit-call score of the fitted dose curve at least 0.9, where 1 is the maximum; inconclusive = response in the unintended direction; inactive = score below 0.9.

The nature of assay [1]: TOX21_p53_BLA_p2_viability: Viability Assessment in the Tox21 HCT-116 p53 Agonism Beta-lactamase Assay, Phase 2 (AID 2283591).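 Also: compound exposure lasted 16 h at 37 °C; actives lower the ATP signal meaning cytotoxicity.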 Put shortly:
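HCT116 p53-bla cells, 4000/well, dosed after 5 h plating (217-fold dilution of DMSO stocks) and incubated 16 h at 37C. Viability taken as cellular ATP by CellTiter-Glo luminescence after 30 min RT; signal loss marks cytotoxicity.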

Assay [2] can be described thus: TOX21_p53_BLA_p3_viability: Viability Assessment in the Tox21 HCT-116 p53 Agonism Beta-lactamase Assay, Phase 3 (AID 2283593).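 Also: cells exposed to compound for 16 h before reading.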 In a few lines:
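HCT116 cells, 4000/well, dosed 5 h after plating by pin transfer (217-fold dilution from DMSO stock) and incubated 16 h at 37C, 5% CO2. Viability read as ATP luminescence with CellTiter-Glo after 30 min at room temperature.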

Assay [3] can be described thus: TOX21_p53_BLA_p4_viability: Viability Assessment in the Tox21 HCT-116 p53 Agonism Beta-lactamase Assay, Phase 4 (AID 2283597).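 Also: hits lower the luminescence signal meaning cytotoxicity.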 In a few lines: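 Cytotoxicity was inferred from loss of CellTiter-Glo luminescence. HCT116 cells had been dosed with compounds after 5 h plating, incubated 16 h at 37C and 5% CO2, and exposed to the CCF4-AM substrate for 2 h.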
Assay [4] can be described thus: TOX21_p53_BLA_p5_viability: Viability Assessment in the Tox21 HCT-116 p53 Agonism Beta-lactamase Assay, Phase 5 (AID 2283600). In a few lines:
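Luciferase-coupled ATP quantitation of cells treated for 16 h (37C, 5% CO2) with test chemicals delivered in DMSO via a 217-fold dilution; 4000 cells/well; reagent incubated 30 min at room temperature before luminescence reading.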

The target of assay [5] is Cellular tumor antigen p53 (Homo sapiens) (UniProt P04637). In words: TOX21_p53_BLA_p4_ratio: Tox21 HCT-116 p53 Agonism Beta-lactamase Assay, Ratio, Phase 4 (AID 2283601). In a few lines: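 HCT-116 p53 beta-lactamase reporter cells (4000/well) preincubated 5 h, then compound (217-fold dilution of DMSO stock) for 16 h at 37C. CCF4-AM substrate added 2 h at room temperature; 460/530 nm emission ratio fitted upward versus DMSO.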

Assay [6] is described as follows: ACEA_ER_AUC_viability: ACEA Biosciences xCELLigence Real-Time Cell Analysis on Estrogen Receptor Agonism for Viability (AID 2283782).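 Also: hit means loss of impedance signal meaning reduced cell growth or viability.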 Put shortly: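 Read-out: real-time electrical impedance (RT-CES) area under curve, loss of signal taken as reduced viability, normalized to DMSO baseline. T-47D cells, charcoal-stripped serum medium, compounds up to 100 uM final, continuous exposure, 80 h.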

Assay [7] deals with Thyroid hormone receptor alpha (Rattus norvegicus) + Thyroid hormone receptor beta (Rattus norvegicus) (UniProt P18113+P63059). As to the kind of experiment: TOX21_TR_LUC_GH3_Antagonist_Followup: Tox21 GH3 Thyroid Hormone Receptor Antagonism Luciferase Follow-Up Assay (AID 2283942). Put shortly:
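Luminescence read-out (ONE-Glo, 30 min at room temperature) in GH3 reporter cells challenged with 1.0 nM T3 final. Compounds ran at 92 uM to 5nM over 15 concentrations for 24 h; DMSO served as negative control and baseline.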

The target of a further assay is THRA (gene 7067) (UniProt P10827). In words: TOX21_TRA_COA_Antagonist_Followup_ratio: Tox21 Thyroid Hormone Receptor alpha Antagonism through Coactivator Recruitment Follow-Up Assay, Ratio (AID 2283953). In a few lines:
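GST-TRα LBD 2.5 nM, BSA 0.10%, + cpd; then FITC-SRC-2 peptide 200 nM + Tb-anti-GST Ab 2 nM. TR-FRET ratio 520/495 nm. Norm: DMSO = 0%, T3 = 100%.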

For assay [8], the target named is THRB (gene 7068) (UniProt P10828). In words: TOX21_TRB_BLA_Antagonist_Followup_ratio: Tox21 Thyroid Hormone Receptor beta Antagonism Beta-lactamase (BLA) Follow-Up Assay, Ratio (AID 2283958). In a few lines: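 Cells were plated and allowed to attach for 5 h, then dosed with compounds in DMSO at 11 concentrations for 18 h at 37C. Beta-lactamase reporter activity was measured via CCF4-AM FRET as the 460:530 nm ratio.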

Assay [9] in a line: TOX21_TRB_BLA_Antagonist_Followup_viability: Viability Assessment in the Tox21 Thyroid Hormone Receptor beta Antagonism Beta-lactamase (BLA) Follow-Up Assay (AID 2283961). Put shortly:
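HEK293T cells stably expressing GAL4-DBD/human TRβ-LBD with UAS-bla reporter, 3,000 cells/well in phenol red-free DMEM, 2% charcoal-stripped FBS. Compounds at 11 concentrations in triplicate, 18 h at 37C/5% CO2; viability by CellTiter-Glo luminescence after 30 min at room temperature.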

The target in assay [10] is THRB (gene 7068) (UniProt P10828). In words: TOX21_TRB_COA_Antagonist_Followup_ratio: Tox21 Thyroid Hormone Receptor beta Antagonism through Coactivator Recruitment Follow-Up Assay, Ratio (AID 2283967). Put shortly: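 GST-TRb LBD 5.0 nM + 0.10% BSA, compound added; fluorescein-SRC-2 peptide 200 nM, Tb-anti-GST Ab 2 nM. TR-FRET, ex 340 / em 520:495 ratio. Norm: DMSO 0%, T3 100%.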

Assay [11] can be described thus: TOX21_TR_RXR_BLA_Antagonist_Followup_viability: Viability Assessment in the Tox21 Thyroid Hormone Receptor beta Retinoid X Receptor alpha (RXRa) Antagonism Beta-lactamase (BLA) Follow-Up Assay (AID 2283979). Put shortly: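 RXRa-bla HEK293T cells (2,500/well, phenol red-free DMEM, 2% charcoal-stripped FBS) were attached 5 h, then exposed to compounds at 11 concentrations in triplicate for 16 h at 37C. Viability measured by CellTiter-Glo ATP luminescence, bidirectional fitting versus DMSO.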

Assay [12] concerns the target Cellular tumor antigen p53 (Homo sapiens) (UniProt P04637). In words: TOX21_p53_BLA_p3_ratio: Tox21 HCT-116 p53 Agonism Beta-lactamase Assay, Ratio, Phase 3 (AID 2283596). In a few lines: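 Cells were seeded at 4000/well, rested 5 h at 37C, then dosed with DMSO compound solutions (217-fold dilution) for 16 h. CCF4-AM substrate was loaded for 2 h at room temperature, and the 460/530 nm emission ratio was fitted for gain of signal versus DMSO.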

The target is the same in assay [13]. In words: TOX21_p53_BLA_p5_ratio: Tox21 HCT-116 p53 Agonism Beta-lactamase Assay, Ratio, Phase 5 (AID 2283599). Put shortly:
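HCT-116 p53-bla cells (4000/well) plated 5 h, dosed with compound (217-fold DMSO dilution) for 16 h at 37 C; CCF4-AM substrate 2 h at room temperature. Activity is the 460/530 nm emission ratio (405 nm excitation), fitted in gain-of-signal direction versus DMSO.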

Chain of Cellular tumor antigen p53 (Homo sapiens) (P04637 whole entry, looked up): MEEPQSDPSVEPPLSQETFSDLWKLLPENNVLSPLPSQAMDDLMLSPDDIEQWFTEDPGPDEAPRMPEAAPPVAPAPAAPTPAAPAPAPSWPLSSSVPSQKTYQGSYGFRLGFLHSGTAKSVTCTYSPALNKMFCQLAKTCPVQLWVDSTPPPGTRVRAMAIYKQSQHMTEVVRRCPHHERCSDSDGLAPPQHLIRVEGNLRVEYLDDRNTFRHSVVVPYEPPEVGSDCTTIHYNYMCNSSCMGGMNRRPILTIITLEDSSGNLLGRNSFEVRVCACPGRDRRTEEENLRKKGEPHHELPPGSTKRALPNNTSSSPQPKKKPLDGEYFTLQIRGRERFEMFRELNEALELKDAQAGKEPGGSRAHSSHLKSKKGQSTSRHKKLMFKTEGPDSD
Chain of THRB (gene 7068) (P10828 whole entry, looked up, the tested form may be a part): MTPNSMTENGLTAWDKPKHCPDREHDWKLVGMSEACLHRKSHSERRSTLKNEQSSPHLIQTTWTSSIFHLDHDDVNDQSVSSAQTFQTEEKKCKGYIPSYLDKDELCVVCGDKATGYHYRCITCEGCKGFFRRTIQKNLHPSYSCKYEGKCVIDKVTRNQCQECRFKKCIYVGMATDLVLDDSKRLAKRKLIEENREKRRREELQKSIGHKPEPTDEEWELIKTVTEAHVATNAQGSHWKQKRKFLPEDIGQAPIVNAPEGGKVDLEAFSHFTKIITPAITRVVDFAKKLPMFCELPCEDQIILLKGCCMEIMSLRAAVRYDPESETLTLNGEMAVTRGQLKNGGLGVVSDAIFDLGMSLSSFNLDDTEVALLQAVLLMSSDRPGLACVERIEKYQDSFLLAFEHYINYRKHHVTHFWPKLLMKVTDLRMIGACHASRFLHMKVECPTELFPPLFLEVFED
Chain of THRA (gene 7067) (P10827 whole entry, looked up, the tested form may be a part): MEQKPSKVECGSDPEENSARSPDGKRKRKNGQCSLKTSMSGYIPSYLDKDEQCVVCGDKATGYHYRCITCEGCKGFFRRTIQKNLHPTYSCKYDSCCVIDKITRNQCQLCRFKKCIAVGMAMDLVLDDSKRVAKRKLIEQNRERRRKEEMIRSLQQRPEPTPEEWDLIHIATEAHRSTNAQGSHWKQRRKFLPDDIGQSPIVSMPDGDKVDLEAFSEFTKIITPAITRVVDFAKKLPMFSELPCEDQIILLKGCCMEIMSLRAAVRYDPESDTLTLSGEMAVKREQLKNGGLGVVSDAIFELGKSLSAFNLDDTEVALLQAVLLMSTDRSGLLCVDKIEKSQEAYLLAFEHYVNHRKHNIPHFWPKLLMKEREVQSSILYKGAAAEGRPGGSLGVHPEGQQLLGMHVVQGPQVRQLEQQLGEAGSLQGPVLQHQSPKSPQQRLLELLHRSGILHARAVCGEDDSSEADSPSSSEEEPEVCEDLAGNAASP

With `Cc1ccccc1CNc1ncnc2c1ncn2[C@@H]1O[C@H](CO)[C@@H](O)[C@H]1O`, the result in assay [1], in [2], in [3], in assay [4] and in assay [5] was inactive.
On to `CN(C)CCCNCCC#N`, for which the outcome in assay [6] was inactive.
For `CC[C@@]1(O)C[C@@H]2CN(CCc3c([nH]c4ccccc34)[C@@](C(=O)OC)(c3cc4c(cc3OC)N(C)[C@H]3[C@@](O)(C(=O)OC)[C@H](OC(C)=O)[C@]5(CC)C=CCN6CC[C@]43[C@@H]65)C2)C1`, the figures for the half-maximal activity concentration (AC50) (in [7]; in the assay with THRB (gene 7068) [8]) were 17.5 µM (active) and 0.0734 µM (active), respectively. Also, the result (with THRA (gene 7067); in assay [9]; with THRB (gene 7068) [10]; in assay [11]) was inactive.
Turning to `CCN(CC)CCOC(=O)C(Cc1cccc2ccccc12)CC1CCCO1` (centres undefined), the call in assay [1], in assay [12], in assay [3] and in [5] was inactive.
In the case of `CN1C(=O)CC(c2ccccc2)C1=O` (centres undefined), the molecule was classed as inactive in assay [1], in [12], in assay [13], in assay [4] and in assay [5].
Consider `O=c1[nH]c2ccc(Cl)cc2o1`, for which the outcome in [1], in assay [12], in assay [13], in assay [4] and in assay [5] was inactive.
Regarding `O=C1c2ccccc2C(=O)c2cc(Cl)ccc21`, the call in [1], in assay [12], in assay [3] and in [4] was inactive.
As for `CC(O)CN(CCCN(C)C)CCCN(C)C` (centres undefined), the result in assay [1], in [12], in assay [13] and in assay [4] was inactive.
As for `Cc1ccc(=O)n(-c2ccccc2)c1`, the molecule was called inactive in assay [1], in assay [12], in assay [3], in assay [13] and in assay [5].
